Assay results from PubChem BioAssay (EPA / NIEHS).
Calls of active or inactive are those of the source. Rule for the calls: active = hit-call score of the fitted dose curve at least 0.9, where 1 is the maximum; inactive = score below 0.9.

Experiments:
[1] = APR_HepG2_P-H2AX_72hr: Apredica 72-hour HepG2 Assay for H2AX Phosphorylation (AID 2282916); conditions: imaging, actives raise or lower the signal;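 note: phospho-histone H2A.x immunostain intensity per cell marking DNA damage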
Method in brief: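 Phospho-histone H2A.x immunofluorescence, multiplexed with Hoechst and c-Jun, quantified by high-content imaging. Compounds applied to HepG2 for 72 h across ten concentrations (0.39–200 uM, 0.5% DMSO), in duplicate; DMSO baseline.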

[2] = APR_HepG2_MitoMembPot_72hr: Apredica 72-hour HepG2 Assay for Mitochondrial Membrane Potential (AID 2282917); conditions: imaging, actives raise or lower the signal
Method in brief: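 HepG2 cells exposed 72 h to compounds at 0.39–200 uM (0.5% v/v DMSO, duplicates); MitoTracker Red CMXRos 250 nM loaded 30 min before 3.7% formaldehyde fixation, imaged by HCS fluorescence. Bidirectional fit versus DMSO.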

[3] = APR_HepG2_MitoticArrest_72hr: Apredica 72-hour HepG2 Assay for Mitotic Arrest (AID 2282918); conditions: high-content imaging, actives raise or lower the signal
Method in brief: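 Mitotic arrest in HepG2 is scored from phospho-histone H3 staining after 72 hr dosing across 0.39–200 uM, with DMSO at 0.5% v/v. Nuclei are identified by Hoechst 33342 and fluorescence intensity is quantified per cell.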

[4] = APR_HepG2_MicrotubuleCSK_72hr: Apredica 72-hour HepG2 Assay for Microtubule CSK Stabilty (AID 2282919); conditions: HepG2 microtubule cytoskeleton, high-content imaging, actives raise or lower the signal
Method in brief: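 Ten-point dosing (0.39–200 uM, 0.5% DMSO) of HepG2 for 72 hr, with taxol as the cytoskeletal positive control. The cells were formaldehyde-fixed and then stained with alpha-tubulin/Cy5 and Hoechst. Imaging at 20x used a −2 um Z offset for tubulin.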

[5] = APR_HepG2_P-H2AX_24hr: Apredica 24-hour HepG2 Assay for H2AX Phosphorylation (AID 2282920); conditions: high-content imaging, actives raise or lower the signal
Method in brief: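 Signal comes from a FITC-labeled secondary detecting phospho-histone H2A.x in fixed HepG2 cells, quantified by automated imaging at 20x. Dosing ran 24 hr across 0.39–200 uM with 0.5% v/v DMSO.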

[6] = APR_HepG2_StressKinase_72hr: Apredica 72-hour HepG2 Assay for Stress Kinase (AID 2282921); conditions: HepG2 stress kinase (phospho-c-Jun) imaging, actives raise or lower the signal
Method in brief: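 Stress kinase signal is phospho-c-Jun immunofluorescence (1:500 primary, Cy3 secondary) in fixed, permeabilized human HepG2 cells imaged at 20x. Exposure lasted 72 hr over ten concentrations from 0.39 to 200 uM, 0.5% DMSO, in duplicate. Bidirectional fit versus DMSO.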

[7] = APR_HepG2_p53Act_72hr: Apredica 72-hour HepG2 Assay for p53 Activation (AID 2282923); conditions: high-content imaging, actives raise or lower the signal;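 note: average cellular p53 protein immunofluorescence intensity in HepG2 cells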
Method in brief: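 After 72 h with compound (ten points, 0.39 to 200 uM, final DMSO 0.5% v/v), fixed HepG2 cells were labelled with sheep anti-p53 and Hoechst 33342 and imaged; gain or loss versus DMSO scored.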

[8] = APR_HepG2_MitoMass_72hr: Apredica 72-hour HepG2 Assay for Mitochondrial Mass (AID 2282924); conditions: high-content imaging, actives raise or lower the signal;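 note: MitoTracker Red CMXRos stain intensity per cell imaged as mitochondrial mass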
Method in brief: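 Steps: treat HepG2 72 hr (0.39–200 uM, duplicate wells); load MitoTracker Red CMXRos, 250 nM, 30 min; fix with 3.7% formaldehyde, permeabilise with 0.5% Triton X-100; capture images, nuclei via Hoechst 33342; fit bidirectionally against DMSO.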

[9] = APR_HepG2_NuclearSize_72hr: Apredica 72-hour HepG2 Assay for Nuclear Size (AID 2282925); conditions: high-content imaging, actives raise or lower the signal
Method in brief: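 Compounds (0.39–200 uM, final DMSO 0.5%) were applied to HepG2 for 72 hr. Cells were then formaldehyde-fixed, permeabilized and labelled with Hoechst 33342. Nuclear diameter was quantified from six images per well.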

[10] = APR_HepG2_StressKinase_24hr: Apredica 24-hour HepG2 Assay for Stress Kinase (AID 2282922); conditions: HepG2 stress kinase (phospho-c-Jun) imaging, actives raise or lower the signal
Method in brief: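 After 24 hr compound treatment (up to 200 uM, final DMSO 0.5% v/v), HepG2 cells are fixed and multiplex-labeled; phospho-c-Jun intensity is captured by high-content fluorescence imaging and analyzed relative to DMSO.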

Measured: AC50

CC(C)c1cccc(C(C)C)c1N1C(=O)c2ccc(O)cc2C1=O
active: [1] 6.16 µM | [3] 6.04 µM | [4] 14.8 µM | [5] 44 µM | [6] 6.1 µM | [7] 3.01 µM
inactive: [2] | [8] | [9]

NC(=O)NO
not listed: [10]
inactive: all other assays above

CCOc1cccc(-n2cc(C(=O)N3CCN(c4cc(C(=O)O)c5ccccc5c4)CC3)nc2-c2ccc(C)cc2)c1
active: [1] 89.5 µM | [3] 77.2 µM | [5] 90.4 µM | [6] 60.2 µM | [7] 76.1 µM
inactive: all other assays above

CC(C)(O)c1coc(S(=O)(=O)NC(=O)Nc2c3c(cc4c2CCC4)CCC3)c1
inactive: all assays above

CCCN(C1CCN(C(=O)C2CCNCC2)CC1)[C@@H]1CCc2ccc(OC)cc2C1
active: [1] 64 µM | [3] 53 µM | [5] 80.8 µM | [7] 68.9 µM | [8] 111 µM
inactive: [2] | [4] | [6] | [9]

O=C1CCCCCN1
inactive: all assays above

O=C(CCCCCCCCc1cccnc1)N1CCC(C=C(c2ccccc2)c2ccccc2)CC1
inactive: all assays above

COC(=O)c1ccccc1O
inactive: all assays above

CNS(=O)(=O)c1cc(C(=O)N2CCC(CCN3C4CCC3CC(n3c(C)nc5ccccc53)C4)(c3cccc(F)c3)CC2)c(Cl)cc1F (configuration not stated)
active: [1] 11.1 µM | [3] 10.3 µM | [4] 65.2 µM | [5] 52.9 µM | [10] 54.4 µM
inactive: [2] | [6] | [7] | [8] | [9]

CC(C)CCO
inactive: all assays above

O=C(O)CCN(C1(C(=O)NO)CCCC1)S(=O)(=O)c1ccc(Oc2ccc(F)cc2)cc1
inactive: all assays above

CC(C)CC(C)(O)C#CC(C)(O)CC(C)C (configuration not stated)
not listed: [10]
inactive: all other assays above

CC1=CC(=O)CC(C)(C)C1
not listed: [10]
inactive: all other assays above

CCCCC(CC)COC(=O)c1ccc(C(=O)OCC(CC)CCCC)cc1 (configuration not stated)
active: [1] 31.5 µM
inactive: all other assays above

CCOCCOCCOCCO
inactive: all assays above

CC(=O)OC[C@H]1O[C@@](COC(C)=O)(O[C@H]2O[C@H](COC(C)=O)[C@@H](OC(C)=O)[C@H](OC(C)=O)[C@H]2OC(C)=O)[C@@H](OC(C)=O)[C@@H]1OC(C)=O
inactive: all assays above

O=c1n(CC2CO2)c(=O)n(CC2CO2)c(=O)n1CC1CO1 (configuration not stated)
active: [1] 15.2 µM | [3] 15.8 µM | [5] 17.8 µM | [10] 31.6 µM | [7] 5.06 µM | [8] 50 µM
inactive: [2] | [4] | [6] | [9]

Cc1ccc(O)cc1
not listed: [10]
inactive: all other assays above

COc1cccc(-c2ccc(/C=C\CN3CCCCCC3)cc2Cl)c1
active: [1] 22.5 µM | [3] 17.6 µM | [5] 48.9 µM | [6] 32.3 µM | [10] 69.3 µM | [7] 22.5 µM | [9] 62 µM
inactive: [2] | [4] | [8]

CC(=O)c1ccc2c(c1)[C@H](NC(=O)c1ccc(F)cc1)[C@@H](O)C(C)(C)O2
not listed: [10]
inactive: all other assays above

COc1ccc(-n2nc(C(F)F)cc2-c2ccc(S(C)=O)cc2)cc1 (configuration not stated)
active: [8] 36.8 µM
inactive: all other assays above

Cn1cnc([N+](=O)[O-])c1Sc1ncnc2nc[nH]c12
not listed: [10]
inactive: all other assays above

Cc1ccc(S(=O)(=O)O)cc1C
active: [8] 0.0391 µM
not listed: [10]
inactive: all other assays above

CC1(C)C(=O)N(Br)C(=O)N1Br
not listed: [10]
inactive: all other assays above

O=P(OC(CCl)CCl)(OC(CCl)CCl)OC(CCl)CCl
inactive: [4] | [7] | [8] | [9]
active: [1] 47.5 µM | [2] 50 µM | [3] 39.6 µM | [5] 43.4 µM | [6] 59.2 µM

O=C1CCC(N2C(=O)c3ccccc3C2=O)C(=O)N1 (configuration not stated)
not listed: [10]
inactive: all other assays above

CCOC(=O)CC(CC(=O)OCC)(OC(C)=O)C(=O)OCC
not listed: [10]
inactive: all other assays above

Clc1nc(Cl)c(Cl)c(Cl)c1Cl
inactive: [2] | [4]
active: [1] 57.5 µM | [3] 34.1 µM | [5] 41.2 µM | [6] 68.5 µM | [7] 25 µM | [8] 89.9 µM | [9] 96.9 µM

Cc1c(-c2cccnc2)c2ccccc2n1CCCCC(=O)O
not listed: [10]
inactive: all other assays above

C=CCCCCCCCCC(=O)O
not listed: [10]
inactive: all other assays above

CCOCCO
not listed: [10]
inactive: all other assays above

COC(=O)c1c(Cl)c(Cl)c(C(=O)OC)c(Cl)c1Cl
not listed: [10]
inactive: all other assays above

CC(C)=CCC/C(C)=C/CO
active: [7] 107 µM
not listed: [10]
inactive: all other assays above

Cn1c(=O)c2c(ncn2C)n(C)c1=O
not listed: [10]
inactive: all other assays above

COCCOCCOCCOC
not listed: [10]
inactive: all other assays above

Nc1cccc(N)c1
active: [5] 48.3 µM
not listed: [10]
inactive: all other assays above

CCCCCCCCCCCCc1ccccc1
not listed: [10]
inactive: all other assays above

O=C(O)CC(O)C(=O)O (configuration not stated)
not listed: [10]
inactive: all other assays above

Cc1ccc(C)c(O)c1
not listed: [10]
inactive: all other assays above

C1=CCCC=CCCC=CCC1
not listed: [10]
inactive: all other assays above

CC(=O)OCCC(C)C
not listed: [10]
inactive: all other assays above

CC[C@H]1CC[C@H](NCc2cc3c(cc2OC)[C@H]2C[C@H]2C(=O)N3C)[C@H](c2ccccc2)N1
not listed: [10]
inactive: all other assays above

C1N2CN3CN1CN(C2)C3
not listed: [10]
inactive: all other assays above

Nc1ccc(Nc2ccccc2)cc1
active: [1] 29.9 µM | [3] 42.1 µM | [5] 17.9 µM | [7] 33.3 µM
not listed: [10]
inactive: all other assays above

On1ccccc1=S
active: [3] 21.5 µM | [6] 5.96 µM | [7] 8.59 µM | [9] 3.98 µM
not listed: [10]
inactive: all other assays above

CCn1nc(Cc2ccccc2)cc1C1CCN(C[C@H]2C[C@H](N(C)[C@@H](C(=O)O)C(C)C)C[C@@H]2c2cccc(F)c2)CC1
active: [3] 113 µM
not listed: [10]
inactive: all other assays above

CCCCCCCCCCCCCCCO
active: [3] 95.6 µM
not listed: [10]
inactive: all other assays above

CC[C@H]1OC(=O)[C@H](C)[C@@H](O[C@H]2C[C@@](C)(OC)[C@@H](O)[C@H](C)O2)[C@H](C)[C@@H](O[C@@H]2O[C@H](C)C[C@H](N(C)C)[C@H]2O)[C@](C)(O)C[C@@H](C)C(=O)[C@H](C)[C@@H](O)[C@]1(C)O
not listed: [10]
inactive: all other assays above

CC(C)CCCCCCOC(=O)c1ccc(C(=O)OCCCCCCC(C)C)c(C(=O)OCCCCCCC(C)C)c1
not listed: [10]
inactive: all other assays above

COC(=O)CC(=O)OC
not listed: [10]
inactive: all other assays above

CCCC(=O)OCC
not listed: [10]
inactive: all other assays above

CN(C)c1ccc(N=NS(=O)(=O)O)cc1
active: [7] 57 µM
not listed: [10]
inactive: all other assays above
